This is part of a sample that, as a whole, favours compounds with a hit. Of some 79,000 tested, about 15% had one in any assay. The source made the active and inactive calls. Cut-off read from the data, not from the text of the source: active = growth inhibition above about 70%; inactive = the rest.
Assay: NCI Yeast Anticancer Drug Screen. Data for the cln2 rad14 strain (AID 165);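 note: 0% = growth equal to vehicle treated cultures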
Conditions: S. cerevisiae cln2 rad14 strain, at 50.0 µM (retest, dose inferred, filed as 5.0), hits give high values
How it was run: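 The screen exposed genetically defined yeast (cln2 rad14) to test compounds and scored growth inhibition relative to vehicle-treated controls.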

Structure (SMILES)	growth inhibition
CCN1CCC(O)(/C=C/c2ccc(Cl)c(Cl)c2)C(C(=O)/C=C/c2ccc(Cl)c(Cl)c2)C1 (configuration not stated)	99% (active)
Nc1ccc(-c2ccc(N)cc2S(=O)(=O)O)c(S(=O)(=O)O)c1	-5% (inactive)
COc1ccc2c(c1)CCc1c(-c3noc4c3CCc3cc(OC)ccc3-4)noc1-2	9% (inactive)
Cc1ccc(NC(=S)N(CCC#N)C2CCCCC2)cc1C	3% (inactive)
COc1ccc2c(c1)CC1c3c(ccc(OC)c3O)CC2N1C (configuration not stated)	52% (inactive)
CCN(CC)CCCC(C)Nc1c2ccccc2nc2c(C)cc(Br)cc12 (configuration not stated)	66% (inactive)
O=C(O)c1cc2ccc3cccc4ccc(c1)c2c34	92% (active)
CCOC(=O)NC(=S)Nc1ccsc1	-13% (inactive)
CC(C)CCC(C)(C)c1cc(O)ccc1O	92% (active)
COc1ccc(C(c2cc3c(cc2O)OCO3)N2CCOCC2)c(OC)c1OC (configuration not stated)	63% (inactive)
CCOC(=O)C1=C(C)NC(C)=C(C(=O)OCC)C1c1c(-c2ccccc2)noc1C	40% (inactive)
O=C(CCl)Oc1ccc(Sc2ccc(OC(=O)CCl)cc2)cc1	94% (active)
Nc1ccc2[nH]c3ccccc3c2c1	3% (inactive)

Same assay, conditions: S. cerevisiae cln2 rad14 strain, at 50.0 µM, hits give high values

Structure (SMILES)	growth inhibition
CCCCCCCCCCCCCCCBr	85.5% (active)
CCCCCCCCCCCC(=O)OCC(C)C	-3.95% (inactive)
O[Si](O)(c1ccccc1)c1ccccc1	90.2% (active)
O=C(c1ccccc1)C(C(=O)c1ccccc1)c1ccc2ccccc2n1	9.75% (inactive)
O=C1C=CC(=O)N1c1ccccc1[N+](=O)[O-]	99.6% (active)
CCCCCCCCCCCC(O)=C1C(=O)CC(O)CC1=O (configuration not stated)	90.3% (active)
OCCc1cccc2ccc3ccccc3c12	88.2% (active)
O=C1C(=O)C(Cl)=C(Cl)C(Cl)=C1Cl	98.5% (active)
O=C1C=CC2C(=O)c3ccccc3C(=O)C2=C1 (configuration not stated)	66.7% (inactive)
O=C(N(c1ccc(Cl)cc1)c1ccc(Cl)cc1)C(Cl)(Cl)Cl	-7.95% (inactive)
COc1cccc2c1S(=O)(=O)C(c1ccccc1)=CC2=O	98.7% (active)
COc1cc(-c2nn3c(=O)n(-c4ccc(Cl)cc4)c(=O)nc3s2)cc(OC)c1OC	24% (inactive)
O=[N+]([O-])C1(CO)COC(CCc2ccccc2)OC1 (configuration not stated)	97.5% (active)
COc1ccc(C(=O)CCc2c[nH]c3ccccc23)c(O)c1	14.2% (inactive)
CC/C(=C(\CC)c1ccc(OCCN2CCOCC2)cc1)c1ccc(OCCN2CCOCC2)cc1	83.5% (active)
CCCCCCCCCCCN1C(=O)c2ccccc2S1(=O)=O	58.8% (inactive)
CCCCCCCCCCCC(=O)NN	97% (active)

Structure (SMILES)	growth inhibition
CCN1CCC(O)(/C=C/c2ccccc2)C(C(=O)/C=C/c2ccccc2)C1 (configuration not stated)	85.1% (active)
NC(=S)NNCCC(=O)Nc1ccccc1C(F)(F)F	6.15% (inactive)
NS(=O)(=O)c1ccc(N=Cc2c3ccccc3nc3cc(Cl)ccc23)cc1	8.05% (inactive)
Nc1ccc(O)c(=O)cc1	25.1% (inactive)
Oc1ccc[nH]c1=S	-8.7% (inactive)
COc1cccc2c1C(=O)c1c(O)c3c(c(O)c1C2=O)C[C@@](O)(/C(C)=N/NC(=O)c1ccc(Cl)c(Cl)c1)C[C@@H]3OC1CC(N)C(O)C(C)O1 (some centres not stated)	72.7% (active)
O=C1c2ccccc2C(=O)c2c1ccc(O)c2O.[Cu]	33.1% (inactive)
CCC(=O)C(C(=O)CC)c1c(OC(=O)c2ccccc2)ccc(O)c1C(=O)OC	-7.45% (inactive)
CC(C)CCCC(C)C1CCC2(C)C3=CCC4C(C)(CCC(O)C4(C)C)C3=CCC12C (configuration not stated)	97.7% (active)
CCNC(=O)COc1ccc(Cl)cc1Cl	38.8% (inactive)
CCN1CCC(O)(/C=C/c2ccc(Cl)c(Cl)c2)C(C(=O)/C=C/c2ccc(Cl)c(Cl)c2)C1 (configuration not stated)	97.8% (active)
Nc1ccc(-c2ccc(N)cc2S(=O)(=O)O)c(S(=O)(=O)O)c1	23.4% (inactive)
COc1ccc2c(c1)CCc1c(-c3noc4c3CCc3cc(OC)ccc3-4)noc1-2	53.5% (inactive)
Cc1ccc(NC(=S)N(CCC#N)C2CCCCC2)cc1C	0.5% (inactive)
COc1ccc2c(c1)CC1c3c(ccc(OC)c3O)CC2N1C (configuration not stated)	92.5% (active)
CCN(CC)CCCC(C)Nc1c2ccccc2nc2c(C)cc(Br)cc12 (configuration not stated)	91.2% (active)
O=C(O)c1cc2ccc3cccc4ccc(c1)c2c34	77.8% (active)
